Results on 40 compounds are retold here after PubChem BioAssay (Tox21).

A number with no mark means an inactive call. Results filed as inconclusive are left out. Where a call stands in place of a potency, no number is given. Activity calls are given as the source filed them. Calls follow the shape of the full dose curve.

Acetylcholinesterase (Homo sapiens), sequence (P22303 whole entry, looked up): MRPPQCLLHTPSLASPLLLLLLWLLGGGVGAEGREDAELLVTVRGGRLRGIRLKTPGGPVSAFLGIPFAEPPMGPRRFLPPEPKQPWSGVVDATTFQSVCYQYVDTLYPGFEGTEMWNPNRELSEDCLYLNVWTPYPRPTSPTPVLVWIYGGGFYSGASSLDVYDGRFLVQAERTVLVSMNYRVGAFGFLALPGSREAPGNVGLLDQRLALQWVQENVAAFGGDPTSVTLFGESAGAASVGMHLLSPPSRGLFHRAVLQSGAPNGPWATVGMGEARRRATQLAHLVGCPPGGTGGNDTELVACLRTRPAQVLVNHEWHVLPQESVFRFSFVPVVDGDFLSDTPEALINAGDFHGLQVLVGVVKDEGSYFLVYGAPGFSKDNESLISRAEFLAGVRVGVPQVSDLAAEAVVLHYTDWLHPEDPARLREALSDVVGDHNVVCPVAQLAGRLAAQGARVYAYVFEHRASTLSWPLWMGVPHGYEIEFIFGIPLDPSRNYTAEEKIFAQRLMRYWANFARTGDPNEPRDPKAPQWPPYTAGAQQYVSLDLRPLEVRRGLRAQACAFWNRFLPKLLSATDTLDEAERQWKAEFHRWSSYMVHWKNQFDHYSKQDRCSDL

For the first assay, the target named is Acetylcholinesterase (Homo sapiens) (UniProt P22303). The assay can be described thus: Acetylcholinesterase (AChE) small molecule antagonists: colormetric cell-based qHTS assay (AID 1347395). Also: nearly all actives have a fitted effect of over 30% in size. The conditions noted are these: SH-SY5Y cells AChE activity, colorimetric (Ellman); series mostly up to 115 µM. In short, it runs like this:
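Quantitative HTS in attached SH-SY5Y cells: 30 min compound exposure, then 90 min with acetylthiocholine and DTNB at 37 C; colour from thiocholine reports AChE activity.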
A general note: qHTS replaces the single test concentration by a dilution series.
Turning to `N#Cc1ccc(C(c2ccc(C#N)cc2)n2cncn2)cc1`, the Potency result is “inactive”.
In the case of `Cc1ccc(N(CC2=NCCN2)c2cccc(O)c2)cc1`, the Potency entry was “inactive”.
Consider `C=CCCCCCCCCCCCCCC`, for which the activity, negative = inhibition was 0.819% [at 23.6 µM].
In the case of `CC(C)=CCC/C(C)=C/C#N`, the Potency result is “inactive”.
Take `COC(=O)c1cc(Cl)cc(Cl)c1`: the Potency entry was “inactive”.
For `C[C@H](CCC(=O)NCC(=O)O)[C@H]1CC[C@H]2[C@@H]3[C@H](O)C[C@@H]4C[C@H](O)CC[C@]4(C)[C@H]3C[C@H](O)[C@]12C`, the Potency entry was “inactive”.
Regarding `CCc1nccnc1C`, the Potency result was “inactive”.
On the same count and under the same terms, with `CC1=C2[C@H](/C=C(\C)C(=O)O)CC[C@@H](C)[C@H]2CC1` the entry was “inactive”; with `O/N=C/C=N/O`, “inactive”; with `CCOC(=O)c1ccc(O)c(O)c1`, “inactive”.
As to `COc1c(Br)cc(Br)c(C)c1Br`, the Potency result is “inactive”.
Regarding `C[C@H](N)C(=O)N[C@@H](C)C(=O)NC1[C@H]2CN(c3nc4c(cc3F)c(=O)c(C(=O)O)cn4-c3ccc(F)cc3F)C[C@@H]12` (some centres not stated), the compound was classed as inactive.
Turning to `COc1cccc([C@H](O)C2CCN(CCc3ccc(F)cc3)CC2)c1OC`, the Potency result is “inactive”.
Regarding `CCC(C)N(C)C(=O)c1cc2ccccc2c(-c2ccccc2Cl)n1` (configuration not stated), the Potency entry is “inactive”.
Still for that read-out and setting: the value for `CCCCC` was “inactive”; that for `CCCCCCCCOC(=O)CCCCCCCCC(=O)OCCCCCCCC` was “inactive”.
The same measure, in the same setting: with `O=CNc1ccccc1` the entry was “inactive”.

For the next assay the target is unchanged. The assay can be described thus: Acetylcholinesterase (AChE) small molecule antagonists: enzyme-based qHTS assay (AID 1347397). Also: nearly all actives have a fitted effect of over 55% in size. Also: potency is read from the fitted curve at half-maximal effect. The conditions noted are these: Potency: AChE enzyme activity inhibition; outcome: AChE enzyme activity inhibition; series mostly up to 115 µM. An outline of the steps: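 Recombinant human AChE (50 mU/mL) preincubated with compound 30 min at room temperature; acetylthiocholine plus DTNB then added, and thiocholine formation read colorimetrically after 10 min at room temperature. DMSO served as vehicle control.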
Turning to `COc1cc(OC)c2ccc(=O)oc2c1`, the Potency result is “inactive”.
Regarding `CC(C)=CCOc1ccc(/C=C/C(=O)c2ccc(OCC=C(C)C)cc2OCC(=O)O)cc1`, the Potency result is “inactive”.
As for `CC(N=C(NC#N)Nc1ccncc1)C(C)(C)C` (configuration not stated), the Potency result was “inactive”.
Regarding `CC(C)(C)CC(C)(C)c1ccc(OCCO)cc1`, the Potency entry was “inactive”.
For `CC[C@@]1(c2ccccc2)NC(=O)N(C)C1=O`, the Potency entry is “inactive”.
Turning to `Clc1ccc(C(Cn2ccnc2)OCc2ccc(Sc3ccccc3)cc2)c(Cl)c1` (configuration not stated), the Potency result was “inactive”.
On to `CCCCCCCCCCCCCCCCCl`, for which the activity change, negative = inhibition was 0.4% [at 23.6 µM].
In the case of `NC(=O)c1ccc(N)cc1`, the Potency result was “inactive”.
For `NCc1ccccc1`, the Potency entry is “inactive”.
On to `O=C(O)CNC(=O)c1ccc([N+](=O)[O-])cc1`, for which the Potency entry is “inactive”.
Take `Oc1ccc(-c2ccc(O)cc2)cc1`: the Potency entry is “inactive”.
On the same count and under the same terms, with `CC(C)OC(=O)c1cc2c(OCC(O)CNC(C)(C)C)cccc2[nH]1` (configuration not stated) the entry was “inactive”.
Consider `C[C@@H]1CC[C@H]2C(C)(C)[C@H]3C[C@@]12CC[C@@]3(C)O`, for which the Potency result was “inactive”.
The same measure, in the same setting: with `Nc1ccc(NCCO)c([N+](=O)[O-])c1` the figure was 71 µM (active).
For the compound `CCOC(=O)CC(C)O` (configuration not stated), the Potency result is “inactive”.
Turning to `Cc1ccc(=O)n(-c2ccccc2)c1`, the Potency result was “inactive”.
For the compound `CCCCCCCCCCCCCCN(C)C`, the activity change, negative = inhibition was 0.242% [at 23.6 µM].
On to `CN(C)CCc1c[nH]c2ccc(CS(=O)(=O)N3CCCC3)cc12`, for which the Potency entry was “inactive”.
For the compound `CC(C)(C)c1ccc(C=O)cc1`, the Potency entry is “inactive”.
Take `CC(=O)Nc1ccc(S(=O)(=O)Cl)cc1`: the Potency entry is “inactive”.
With `N#CCCOCCC#N`, the Potency result was “inactive”.
Same read-out and setting: the value for `C=CCOC(=O)COCCC(C)C` was “inactive”; that for `COc1ccc2c(c1OC)C(=O)O[C@@H]2[C@H]1c2c(cc3c(c2OC)OCO3)CCN1C` was “inactive”; that for `N#Cc1ccc(C(c2ccc(C#N)cc2)n2cncn2)cc1` was “inactive”.
Regarding `Cc1ccc(N(CC2=NCCN2)c2cccc(O)c2)cc1`, the Potency entry is “inactive”.
On to `C=CCCCCCCCCCCCCCC`, for which the activity change, negative = inhibition was 0.291% [at 23.6 µM].
Regarding `CC(C)=CCC/C(C)=C/C#N`, the Potency entry is “inactive”.
For `COC(=O)c1cc(Cl)cc(Cl)c1`, the Potency result is “inactive”.
On to `C[C@H](CCC(=O)NCC(=O)O)[C@H]1CC[C@H]2[C@@H]3[C@H](O)C[C@@H]4C[C@H](O)CC[C@]4(C)[C@H]3C[C@H](O)[C@]12C`, for which the Potency entry was “inactive”.
For `CCc1nccnc1C`, the Potency entry is “inactive”.
For `CC1=C2[C@H](/C=C(\C)C(=O)O)CC[C@@H](C)[C@H]2CC1`, the Potency entry was “inactive”.
As to `O/N=C/C=N/O`, the Potency entry is “inactive”.
For `CCOC(=O)c1ccc(O)c(O)c1`, the Potency entry is “inactive”.
On to `COc1c(Br)cc(Br)c(C)c1Br`, for which the Potency result is “inactive”.
With `C[C@H](N)C(=O)N[C@@H](C)C(=O)NC1[C@H]2CN(c3nc4c(cc3F)c(=O)c(C(=O)O)cn4-c3ccc(F)cc3F)C[C@@H]12` (some centres not stated), the outcome was inactive.
As to `COc1cccc([C@H](O)C2CCN(CCc3ccc(F)cc3)CC2)c1OC`, the Potency result is “inactive”.
Turning to `CCC(C)N(C)C(=O)c1cc2ccccc2c(-c2ccccc2Cl)n1` (configuration not stated), the Potency entry is “inactive”.
As for `CCCCC`, the Potency result is “inactive”.
For `CCCCCCCCOC(=O)CCCCCCCCC(=O)OCCCCCCCC`, the Potency result is “inactive”.
The same measure, in the same setting: with `O=CNc1ccccc1` the entry was “inactive”.

Another assay has the same target. Description: Acetylcholinesterase (AChE) small molecule antagonists: fluorescence cell-based qHTS assay (AID 1347398). Also: nearly all actives have a fitted effect of over 50% in size. Also: potency is read from the fitted curve at half-maximal effect. The conditions noted are these: SH-SY5Y cells; Potency: AChE activity; outcome: AChE activity; series mostly up to 115 µM. An outline of the steps: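 SH-SY5Y cells (2000/well), attached overnight, incubated with compound 30 min at 37 C. Acetylthiocholine plus Thiolite Green then added for 40 min at room temperature. Thiocholine fluorescence (Ex/Em 490/520 nm) reports cellular AChE activity.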
As for `COc1cc(OC)c2ccc(=O)oc2c1`, the Potency entry was “inactive”.
In the case of `CC(C)=CCOc1ccc(/C=C/C(=O)c2ccc(OCC=C(C)C)cc2OCC(=O)O)cc1`, the Potency entry was “inactive”.
Take `CC(N=C(NC#N)Nc1ccncc1)C(C)(C)C` (configuration not stated): the Potency result is “inactive”.
With `CC(C)(C)CC(C)(C)c1ccc(OCCO)cc1`, the Potency result was “inactive”.
For `CC[C@@]1(c2ccccc2)NC(=O)N(C)C1=O`, the Potency result is “inactive”.
On to `Clc1ccc(C(Cn2ccnc2)OCc2ccc(Sc3ccccc3)cc2)c(Cl)c1` (configuration not stated), for which the Potency entry is “inactive”.
Turning to `CCCCCCCCCCCCCCCCCl`, the activity change, negative = inhibition is -0.0126% [at 23.8 µM].
`NC(=O)c1ccc(N)cc1`: the Potency result is “inactive”.
For `NCc1ccccc1`, the Potency entry is “inactive”.
In the case of `O=C(O)CNC(=O)c1ccc([N+](=O)[O-])cc1`, the Potency result was “inactive”.
The same measure, in the same setting: the value for `Oc1ccc(-c2ccc(O)cc2)cc1` was “inactive”; that for `CC(C)OC(=O)c1cc2c(OCC(O)CNC(C)(C)C)cccc2[nH]1` (configuration not stated) was “inactive”; that for `C[C@@H]1CC[C@H]2C(C)(C)[C@H]3C[C@@]12CC[C@@]3(C)O` was “inactive”.
In the case of `Nc1ccc(NCCO)c([N+](=O)[O-])c1`, the Potency was 35.6 µM (active).
On to `CCOC(=O)CC(C)O` (configuration not stated), for which the Potency result was “inactive”.
As to `Cc1ccc(=O)n(-c2ccccc2)c1`, the Potency entry is “inactive”.
As for `CCCCCCCCCCCCCCN(C)C`, the activity change, negative = inhibition is 2.04% [at 23.8 µM].
On to `CN(C)CCc1c[nH]c2ccc(CS(=O)(=O)N3CCCC3)cc12`, for which the Potency entry is “inactive”.
The same measure, in the same setting: the value for `CC(C)(C)c1ccc(C=O)cc1` was “inactive”; that for `CC(=O)Nc1ccc(S(=O)(=O)Cl)cc1` was “inactive”; that for `N#CCCOCCC#N` was “inactive”.
As for `C=CCOC(=O)COCCC(C)C`, the Potency entry was “inactive”.
As to `COc1ccc2c(c1OC)C(=O)O[C@@H]2[C@H]1c2c(cc3c(c2OC)OCO3)CCN1C`, the Potency result is “inactive”.
With `N#Cc1ccc(C(c2ccc(C#N)cc2)n2cncn2)cc1`, the Potency entry is “inactive”.
Still for that read-out and setting: with `Cc1ccc(N(CC2=NCCN2)c2cccc(O)c2)cc1` the entry was “inactive”.
As for `C=CCCCCCCCCCCCCCC`, the activity change, negative = inhibition is 5.43% [at 23.8 µM].
`CC(C)=CCC/C(C)=C/C#N`: the Potency entry was “inactive”.
As to `COC(=O)c1cc(Cl)cc(Cl)c1`, the Potency result is “inactive”.
For the compound `C[C@H](CCC(=O)NCC(=O)O)[C@H]1CC[C@H]2[C@@H]3[C@H](O)C[C@@H]4C[C@H](O)CC[C@]4(C)[C@H]3C[C@H](O)[C@]12C`, the Potency entry is “inactive”.
As to `CCc1nccnc1C`, the Potency entry is “inactive”.
Take `CC1=C2[C@H](/C=C(\C)C(=O)O)CC[C@@H](C)[C@H]2CC1`: the Potency result was “inactive”.
The same measure, in the same setting: with `O/N=C/C=N/O` the entry was “inactive”; with `CCOC(=O)c1ccc(O)c(O)c1`, “inactive”.
The same measure, in the same setting: the value for `COc1c(Br)cc(Br)c(C)c1Br` was “inactive”.
For `C[C@H](N)C(=O)N[C@@H](C)C(=O)NC1[C@H]2CN(c3nc4c(cc3F)c(=O)c(C(=O)O)cn4-c3ccc(F)cc3F)C[C@@H]12` (some centres not stated), the result was inactive.
Turning to `COc1cccc([C@H](O)C2CCN(CCc3ccc(F)cc3)CC2)c1OC`, the Potency result was “inactive”.
As for `CCC(C)N(C)C(=O)c1cc2ccccc2c(-c2ccccc2Cl)n1` (configuration not stated), the Potency result is “inactive”.
On to `CCCCC`, for which the Potency result was “inactive”.
With `CCCCCCCCOC(=O)CCCCCCCCC(=O)OCCCCCCCC`, the Potency result was “inactive”.
Turning to `O=CNc1ccccc1`, the Potency result is “inactive”.
